NPSR antagonist: blocks cAMP signaling of the human neuropeptide S receptor; Potency, µM (titrated, usually from 38.3 µM), most hits filed as inhibitors; Q6W5P4; 220,000 compounds, 1% hits; CHO-NPSR cells, cAMP TR-FRET, antagonist mode; AID 1461; note: nearly all actives have a fitted effect of over 50% in size
Target sequence (Q6W5P4 whole entry, looked up): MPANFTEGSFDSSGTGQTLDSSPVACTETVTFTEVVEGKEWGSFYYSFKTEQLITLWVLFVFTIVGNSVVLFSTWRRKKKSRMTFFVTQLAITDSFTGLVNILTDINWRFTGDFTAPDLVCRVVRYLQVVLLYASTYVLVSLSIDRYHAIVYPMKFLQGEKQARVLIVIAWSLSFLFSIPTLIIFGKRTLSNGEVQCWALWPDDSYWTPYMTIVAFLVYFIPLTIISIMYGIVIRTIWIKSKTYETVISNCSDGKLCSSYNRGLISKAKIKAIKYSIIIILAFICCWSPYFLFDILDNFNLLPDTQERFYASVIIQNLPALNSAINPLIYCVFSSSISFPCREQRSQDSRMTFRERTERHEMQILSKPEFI
Luc counter: blocks Kinase-Glo luciferase, a counter-screen artifact | Q27757 | Kinase-Glo luciferase, ATP luminescence, 8 min | Potency, µM (highest dose often 38.3 µM), actives largely listed as inhibitors | 200,000 compounds, 0.28% hits; note: nearly all actives have a fitted effect of over 60% in size
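Light output from Kinase-Glo luciferase with luciferin and 10 uM ATP in 50 mM imidazole pH 7.2, KCl, MgCl2, Tween 20, BSA; compound pin-delivered, 8-min ambient incubation, then luminescence read.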
Tau FP inhib: tau fibrillization inhibition (FP) | K18 P301L tau heparin fibrillization, Alexa594 FP, 6 h | Potency, µM (series often up to 57.7 µM), actives largely listed as inhibitors | 280,000 compounds, 0.39% hits | P10636; note: nearly all actives have a fitted effect of over 55% in size
Target sequence (P10636 561-689 P618L limits assumed): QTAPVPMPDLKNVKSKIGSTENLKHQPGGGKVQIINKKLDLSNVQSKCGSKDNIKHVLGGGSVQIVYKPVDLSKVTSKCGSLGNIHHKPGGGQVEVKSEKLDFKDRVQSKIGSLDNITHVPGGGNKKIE
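Recombinant K18 P301L […], labeled with Alexa 594 at 0.24 uM over 15 uM unlabeled; heparin inducer 20 uM final; 37 C, 6 hr; FP endpoint.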
Tau fluor cs: counter-screen for tau fibril formation inhibitors; Potency, µM (series often up to 57.7 µM); 280,000 compounds, 0.93% hits; tau K18 P301L Alexa594 fluorescence, heparin fibrillization; AID 1463; note: nearly all actives have a fitted effect of over 55% in size
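Human tau K18 P301L (15 uM unlabeled, 0.24 uM Alexa 594-labeled) in 100 mM sodium acetate pH 7 with 20 uM heparin, 6 hr at 37 C. ThT 30 uM added, 1 hr ambient; Alexa 594 FP and total fluorescence read at 555/632 nm.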
Tau ThT inhib: inhibitors of human tau fibril formation, thioflavin T binding; P10636; recombinant tau K18 P301L (four-repeat tau fragment), heparin-induced fibrillization, ThT fluorescence; Potency, µM (top dose mostly 57.4 µM), actives largely listed as inhibitors; 270,000 compounds, 2.1% hits; AID 1460; note: nearly all actives have a fitted effect of over 55% in size
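Aggregation was driven by heparin (20 uM final) acting on recombinant tau […] bearing P301L in 100 mM sodium acetate pH 7; fibrils were detected with Thioflavin T.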
Large screens that a line does not name were inactive; [ ] = remark or other dose. Most compounds without a hit are left out; they make up all but 3.3% or so of the library. Calls come from the whole dose curve; as a rule, active = well fitted curve in the direction sought with a large enough effect; inconclusive = small, poorly fitted or top-dose-only effect, or another doubt; inactive = no such curve, though single readings can be large; an effect the other way counts as inactive or inconclusive.

O=NN1CCCC1c1cccnc1 (configuration not stated)	none (no result: NPSR antagonist, Luc counter)
CC(=O)[C@@H]1CC[C@H]2[C@@H]3CC[C@@H]4CC(=O)CC[C@]4(C)[C@H]3CC[C@]12C	none (no result: NPSR antagonist, Luc counter)
CN[C@H]1C[C@H]2O[C@@](C)([C@H]1OC)n1c3ccccc3c3c4c(c5c6ccccc6n2c5c31)C(=O)NC4	NPSR antagonist 6.3µM (no result: Tau FP inhib, Tau fluor cs, Tau ThT inhib)
CCC(C)C(=O)OC1C(O)C2C(CN3CC(C)CCC3[C@]2(C)O)C2C[C@]34O[C@@]5(O)C(OC(=O)C(C)(O)CC)CCC3(C)C5C(OC(C)=O)C(OC(C)=O)C4[C@@]21O (some centres not stated)	none (no result: NPSR antagonist)
COc1cc2c(cc1OC)[C@]13CC[N@+]4(C)CC5=CCO[C@H]6CC(=O)N2[C@@H]1C6[C@@H]5C[C@]34O (some centres not stated)	none (no result: NPSR antagonist, Tau FP inhib, Tau fluor cs, Tau ThT inhib)
Cc1cc2c(C(C)C)c(O)c(O)c(C=O)c2c(O)c1-c1c(C)cc2c(C(C)C)c(O)c(O)c(C=O)c2c1O	NPSR antagonist inconclusive, Tau FP inhib 35µM, Tau fluor cs 16µM[quencher], Tau ThT inhib 28µM
CC(C)c1cc2c(c(O)c1O)[C@@]1(C(=O)O)CCCC(C)(C)[C@@H]1CC2	Tau FP inhib inconclusive, Tau fluor cs inconclusive, Tau ThT inhib 14µM (no result: NPSR antagonist)
O=C(O)c1cccc2c1NC(c1cccc([N+](=O)[O-])c1)C1CC(Sc3ccccc3[N+](=O)[O-])C(Cl)C21 (configuration not stated)	NPSR antagonist 10µM, Tau FP inhib inconclusive, Tau fluor cs inconclusive, Tau ThT inhib 32µM
CCC(C)N1C(=O)/C(=C/c2ccc3c(c2)CCN3CCCCl)C(=O)NC1=S (configuration not stated)	Tau FP inhib inconclusive, Tau fluor cs inconclusive, Tau ThT inhib 32µM
CCOc1ccccc1N=C1SCCCN1C	none
CN(C)[C@@H]1C(=O)C(C(N)=O)=C(O)[C@]2(O)C(=O)C3=C(O)c4c(O)cccc4[C@@](C)(O)[C@H]3[C@H](O)[C@@H]12	none (no result: NPSR antagonist, Tau FP inhib, Tau fluor cs, Tau ThT inhib)
N#CSCC(=O)N1c2ccccc2CCc2ccccc21	NPSR antagonist inconclusive, Tau FP inhib inconclusive, Tau ThT inhib 14µM
CCN1CCN(c2ccc(N)cc2)CC1	Tau FP inhib inconclusive, Tau fluor cs inconclusive, Tau ThT inhib 25µM
c1ccc(-c2cc(-c3ccccc3)[n+](-c3ccccc3)c(-c3ccccc3)c2)cc1	NPSR antagonist inconclusive (no result: Luc counter, Tau ThT inhib)
O=CN1CCCCC1C1CC[C@H]2CCCCN2C1 (some centres not stated)	none (no result: NPSR antagonist)
CN(C)C1C(=O)C(C(N)=O)=C(O)[C@@]2(O)C(=O)C3=C(O)c4c(O)cccc4[C@@](C)(O)C3[C@H](O)C12 (some centres not stated)	Tau FP inhib inconclusive, Tau fluor cs inconclusive, Tau ThT inhib 7.1µM (no result: NPSR antagonist)
CC(C)c1ccc2c(c1O)CCC1C3=C(CC[C@]21C)C(=O)OC3 (some centres not stated)	none (no result: NPSR antagonist)
COc1ccc(Nc2nc(N)nc(CSc3nc4ccccc4s3)n2)cc1	Tau fluor cs 16µM[quencher], Tau ThT inhib inconclusive (no result: NPSR antagonist, Luc counter)
CC(C)c1cc2c(c(O)c1O)[C@]1(C(=O)O)CCCC(C)(C)C1CC2 (some centres not stated)	Tau FP inhib inconclusive, Tau fluor cs inconclusive, Tau ThT inhib 28µM (no result: NPSR antagonist)
C[C@]1(C(=O)O)CCC[C@]2(C)c3cc(O)ccc3CC[C@@H]12	none (no result: NPSR antagonist)
CN1CCN(c2ccc3nccnc3c2)CC1	none
COCCNP(=O)(c1ccccc1)c1nc2ccccc2s1 (configuration not stated)	none
CN1CCN(c2ccc(C=O)cc2)CC1	none
Cc1cccc(N2C(=O)NC(=O)/C(=C\c3ccc4c(c3)CCCN4Cc3ccccc3)C2=O)c1	Tau ThT inhib inconclusive
C[C@H](Br)CN(C[C@H](C)Br)c1ccc2c(c1)Cc1ccccc1-2	none (no result: NPSR antagonist, Tau FP inhib, Tau fluor cs, Tau ThT inhib)
C[C@@H]1O[C@H](OC2[C@@H](O)[C@H](O)C(O)[C@H](O)[C@H]2O)[C@@H](N)C[C@@H]1N=C(N)C(=O)O (some centres not stated)	none (no result: NPSR antagonist, Tau FP inhib, Tau fluor cs, Tau ThT inhib)
CN1CCN(c2ccc(N)c(N3CCN(C)CC3)c2)CC1	Tau FP inhib inconclusive, Tau fluor cs inconclusive, Tau ThT inhib 28µM
CC1(C)CC(=O)C2=C(C1)OC(N)=C([N+](=O)[O-])C2c1ccc(C#N)s1 (configuration not stated)	Tau FP inhib inconclusive, Tau fluor cs inconclusive, Tau ThT inhib 8.9µM
C=C(C)C1CCC(C)=CC1c1c(O)cc(O)cc1CCCCC (configuration not stated)	Tau fluor cs 28µM[quencher], Tau ThT inhib inconclusive (no result: NPSR antagonist)
CN(C)c1ccc(-[n+]2c(-c3ccccc3)cc(-c3ccccc3)cc2-c2ccccc2)cc1	NPSR antagonist 13µM, Tau ThT inhib inconclusive
CN1C(=O)C(Cc2cccc3ccccc23)C(=O)N(C)C1=O	Tau FP inhib inconclusive, Tau ThT inhib 25µM
CCOc1ccccc1NC(=O)c1sc2nc3c(cc2c1N)CN(Cc1ccccc1)CC3	Tau fluor cs inconclusive (no result: NPSR antagonist, Luc counter)
O=c1[nH]c(=S)n(-c2ccc(Br)cc2)c(O)c1C=Nc1ccc(N2CCOCC2)cc1	Tau ThT inhib 25µM
CC(n1cc(C[C@H](N)C(=O)O)c2ccccc21)n1cc(C[C@H](N)C(=O)O)c2ccccc21	Tau FP inhib inconclusive, Tau ThT inhib inconclusive (no result: NPSR antagonist, Luc counter)
O=C(/C=C\c1ccc(Cl)cc1)N[C@@]12CCC(=O)[C@@H]3Oc4c(O)ccc5c4[C@@]31CCN(CC1CC1)[C@@H]2C5	none (no result: NPSR antagonist)
CCCCCCCCCCCCCCCCOC[C@@H](O)COP(=O)([O-])OCC[N+](C)(C)C	none (no result: NPSR antagonist)
CCC(C)NC(=O)c1c(N)n(Cc2ccc3c(c2)OCO3)c2nc3ccccc3nc12 (configuration not stated)	Tau FP inhib inconclusive, Tau fluor cs inconclusive, Tau ThT inhib 20µM
C/C=C/C/C=C/CCC(=O)[C@H]1O[C@H]1C(N)=O	Tau FP inhib inconclusive, Tau ThT inhib inconclusive (no result: NPSR antagonist, Luc counter)
CN1CCN(c2ccc(N)cc2)CC1	Tau FP inhib inconclusive, Tau fluor cs inconclusive, Tau ThT inhib 25µM
CN1C(=O)C(Cc2c[nH]c3ccccc23)C(=O)N(C)C1=O	Tau FP inhib inconclusive, Tau ThT inhib 22µM
CCOc1cccc(=NC2CCCCC2)c2c(C)n(C)c(C)c12	NPSR antagonist 7.9µM, Tau ThT inhib 13µM (no result: Luc counter)
CCCc1nn(C)c2c1C(c1ccncc1)C(C#N)=C(N)O2 (configuration not stated)	Tau ThT inhib inconclusive
C=C1C([C@@H](O)C[C@H](C)C2O[C@@]3(CCCCO3)CC[C@H]2C)OC2CC[C@@]3(CC[C@@H](/C=C/[C@@H](C)C4CC(C)=C[C@]5(O4)O[C@H](C[C@@](C)(O)C(=O)O)CCC5O)O3)OC2[C@@H]1O (some centres not stated)	none (no result: NPSR antagonist, Luc counter)
Cc1cc(C=C2C(=O)NC(=S)NC2=O)c(C)n1-c1ccc2c(c1)OCO2	NPSR antagonist 13µM, Luc counter inconclusive, Tau fluor cs inconclusive, Tau ThT inhib 14µM
